# Reference: PubChem BioAssay AID489043 (National Center for Advancing Translational Sciences (NCATS), 2010)
# Records with an inconclusive call do not appear. Entries that show only a call come without a potency. Activity calls are given as the source filed them. Calls follow the shape of the dose curve; as a rule, active = well fitted activation curve with a large enough effect; inconclusive = small, poorly fitted or top-dose-only effect; inactive = flat fitted curve, though single readings scatter.
# Biological target: Relaxin receptor 2 (Homo sapiens) (UniProt Q8WXD0)
# Sequence (Q8WXD0 whole entry, looked up): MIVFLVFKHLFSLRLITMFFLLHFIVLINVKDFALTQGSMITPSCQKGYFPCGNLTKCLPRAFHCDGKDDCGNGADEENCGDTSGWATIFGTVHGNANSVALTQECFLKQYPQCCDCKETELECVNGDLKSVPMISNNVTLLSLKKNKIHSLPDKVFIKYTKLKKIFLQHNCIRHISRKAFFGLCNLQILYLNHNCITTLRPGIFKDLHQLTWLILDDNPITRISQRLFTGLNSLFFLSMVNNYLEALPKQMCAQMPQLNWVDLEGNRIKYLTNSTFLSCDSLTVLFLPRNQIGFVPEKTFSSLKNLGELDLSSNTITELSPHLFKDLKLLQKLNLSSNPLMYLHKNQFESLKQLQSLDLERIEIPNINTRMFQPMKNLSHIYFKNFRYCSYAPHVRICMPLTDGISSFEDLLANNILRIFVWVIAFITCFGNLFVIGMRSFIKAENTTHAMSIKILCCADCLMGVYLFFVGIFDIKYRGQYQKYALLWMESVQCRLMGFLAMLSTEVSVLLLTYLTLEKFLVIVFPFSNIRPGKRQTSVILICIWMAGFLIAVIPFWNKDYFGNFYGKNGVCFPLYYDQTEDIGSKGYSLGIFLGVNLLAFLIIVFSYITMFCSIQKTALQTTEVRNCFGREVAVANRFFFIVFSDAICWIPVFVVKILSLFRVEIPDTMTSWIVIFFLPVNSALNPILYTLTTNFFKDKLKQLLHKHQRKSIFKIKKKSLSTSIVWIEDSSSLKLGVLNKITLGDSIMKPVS
# Test: qHTS Assay for Agonists of the Relaxin Receptor RXFP1: RXFP2 Hit Validation; also: nearly all actives have a fitted effect of over 65% in size
# Summary of the method: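 TR-FRET cAMP read-out in lysed HEK293 RXFP2 cells, normalized to buffer (basal) and 29 nM porcine relaxin (100%). Compounds 30 min, 37C, with Ro 20174 present. EC50 via standard Hill equation.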
# Potency is read from the fitted curve at half-maximal effect.
row,Structure (SMILES),Potency
1,CCc1cc2cc3c(cc2nc1SCC(=O)Nc1nccs1)OCO3,21.8 µM (active)
2,CCN(CC)C(=O)c1cc(Cl)ccc1NC(=O)c1ccco1,inactive
3,CCn1c(=O)c2cc(C(=O)Nc3cccc(C(C)=O)c3)sc2c2ccccc21,inactive
4,O=C(Nc1ccccc1C(=O)N1CCCCC1)c1ccco1,inactive
5,CC(=O)Nc1c2c3c(cccc3n(C)c1=O)C(=O)c1ccccc1-2,inactive
6,Cc1cc(Br)c2nc3c(c(C(=O)O)c2c1)CCCCC3,1.94 µM (active)
7,CCN(CC)S(=O)(=O)c1cccc(N=Nc2c(O)c3ccccc3oc2=O)c1,34.6 µM (active)
8,COc1ccc(CN2C(=O)c3cccnc3C2=O)cc1S(=O)(=O)NC1CCCCC1,34.6 µM (active)
9,CC1CCN(S(=O)(=O)c2ccc3nc(N4CCN(c5ccccc5)CC4)ccc3c2)CC1,15.4 µM (active)
10,CC(=O)c1sc(NC(=O)C(C)C)nc1C,15.4 µM (active)
11,Nc1c(S(=O)(=O)O)cc(NC(=O)c2ccccc2)c2c1C(=O)c1ccccc1C2=O,inactive
12,O=[N+]([O-])c1cccc(CSc2nnc3ccccn23)c1,34.6 µM (active)
13,O=C(Nc1ccccc1C(=O)Nc1ccccc1C(=O)NCc1ccco1)c1ccco1,inactive
14,COc1ccc(S(=O)(=O)Nc2ccccn2)c(C)c1C,inactive
15,CCOC(=O)c1sc(NC(=O)CCc2ccc(OC)cc2)nc1C,17.3 µM (active)
16,CCCn1c(SCC(=O)Nc2ccc(NC(C)=O)cc2)nc2c1c(=O)n(C)c(=O)n2C,34.6 µM (active)

row,Structure (SMILES),Potency
1,COCCNC(=O)NC(=O)COC(=O)C12CC3CC(CC(NC(C)=O)(C3)C1)C2,inactive
2,Cc1nnc(Nc2ccc(S(N)(=O)=O)cc2)c2ccccc12,34.6 µM (active)
3,Cc1cc2nc3ccc(=[N+](C)C)cc-3sc2cc1N,inactive
4,Cc1ccc(NC(=O)CCc2nnc3ccc(N4CCN(C)CC4)nn23)cc1F,38.9 µM (active)
5,O=C(Nc1ccccc1C(=O)N1CCOCC1)c1ccco1,inactive
6,CC(=O)CCCCn1c(=O)c2c(ncn2C)n(C)c1=O,inactive
7,Cc1cc(NC(=O)c2ccccc2F)nc2c1c(=O)oc1ccccc12,15.4 µM (active)
8,COc1ccc(Nc2ncc(C#N)c(N)n2)c(OC)c1,inactive
9,COc1ccc(CNC(=O)CN2C(=O)NC(C)(c3cccc(Br)c3)C2=O)cc1 (configuration not stated),inactive
10,CCOc1ccc(NC(=O)CSc2ccc3nnc(-c4cccnc4)n3n2)cc1,34.6 µM (active)
11,COc1ccc(S(=O)(=O)N2CCOCC2)cc1NC(=O)CSc1nnc2ccccn12,6.15 µM (active)
12,NC(=O)c1ccccc1NC(=O)CC12CC3CC(CC(C3)C1)C2,inactive
13,CCN(CC)S(=O)(=O)c1ccc(N2CCOCC2)c(NC(=O)c2cc([N+](=O)[O-])ccc2Cl)c1,inactive
14,Cc1ccccc1NC(=O)CNc1ccccc1C(=O)NCc1ccco1,inactive
15,CCC1(C)Cc2c(sc3c2c2ncnn2c2nnc(SCC(=O)NCc4ccco4)n32)CO1 (configuration not stated),8.7 µM (active)
16,O=C(Nc1ccccc1C(=O)NCc1ccco1)c1ccco1,inactive
